The record followed here is PubChem BioAssay (NCATS).

Records with an inconclusive call do not appear. Calls of active or inactive are those of the source. Unless noted, calls come from the whole dose curve; as a rule, active = well fitted curve in the direction sought with a large enough effect; inconclusive = small, poorly fitted or top-dose-only effect, or another doubt; inactive = no such curve, though single readings can be large; an effect the other way counts as inactive or inconclusive.

A short description of assay [1]: qHTS drug screen for cell cycle checkpoint inhibitors in PARPi-resistant BRCA-mutant ovarian cancer cell lines. (AID 1963452; calls by dose curve). The note with it: PEO1/OlaR viability, CellTiter-Glo luminescence, 96 h, stronger effect = lower value. In short, it runs like this: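 PEO1, PEO4 and PEO1/OlaR ovarian cancer cells, 600 per well, exposed 96 h at 37C to a dilution series. Viability read by CellTiter-Glo luminescence, normalized to DMSO and empty wells; activity summarized as Z-AUC.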
Background: In qHTS, concentration-response curves come from the screen itself.

The nature of assay [2]: Dual reporter qHTS for agonist of Pregnane X Receptor (hPXR) against the NCATS DSHEA and TCM libraries: Fluorescence readout (AID 1920058). Note: 0% is about no effect. To be noted: PXR dual reporter cells; series mostly up to 40 µM. In short, it runs like this:
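hPXR-Luc HepG2 cells, 2000/well in charcoal-stripped serum, attached 5 h, dosed for ~24 h at 37 °C. Fluorescence read is CellTiter-Fluor viability (Ex/Em 405/540 nm); rifampicin positive, tetraoctyl ammonium bromide (92 µM) cytotoxicity controls.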

For assay [3], the target named is Nuclear receptor subfamily 1 group I member 2 (Homo sapiens) (UniProt O75469). Description: Dual reporter qHTS for agonist of Pregnane X Receptor (hPXR) against the NCATS DSHEA and TCM libraries: Luminescence readout (AID 1920059). Note: potency is the fitted concentration of half-maximal effect. To be noted: hPXR dual reporter cells, luciferase luminescence agonist; series mostly up to 22 µM. In short, it runs like this: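 hPXR-Luc HepG2 cells, 2000/well in 5% charcoal-stripped FBS medium, attached 5 h, then exposed 24 h at 37C to compounds. Viability by CellTiter-Fluor, then luciferase luminescence with ONE-Glo.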

The nature of assay [4]: Dual reporter qHTS for antagonist of Pregnane X Receptor (hPXR) against the NCATS DSHEA and TCM libraries: Fluorescence Readout (AID 1920061). Note: 0% is about no effect. The note with it: PXR dual reporter cells, antagonist mode; series mostly up to 40 µM. In outline: (§1)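 hPXR-Luc HepG2 cells exposed 24 h at 37 C to compounds with 2 uM rifampicin in antagonist mode; luciferase luminescence measured by ONE-Glo, with CellTiter-Fluor viability read beforehand.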

Assay [5] is described as follows: qHTS profiling for inhibitors of Plasmodium falciparum proliferation (AID 504749).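 Note: 0% = DMSO vehicle and full inhibition = artemisinin control; nearly all actives have a fitted effect of over 60% in size.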 The note with it: P. falciparum in erythrocytes, SYBR Green DNA, 72 h; series mostly up to 28.7 µM. In short, it runs like this:
(§2)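 P. falciparum-infected erythrocytes (0.3% parasitemia, 2.5% hematocrit) incubated with compound 72 h at 37 C, 5% CO2. Parasite DNA detected by SYBR Green after lysis, overnight at room temperature; normalised to 0.29 uM artemisinin and DMSO.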

For assay [6], the system named is 3D7. The description is as above. The note with it: P. falciparum in erythrocytes, SYBR Green DNA, 72 h; series mostly up to 28.7 µM. In outline:
as §2

Assay [7] deals with 7G8. The assay is described as above. The note with it: P. falciparum in erythrocytes, SYBR Green DNA, 72 h; series mostly up to 28.7 µM. In outline:
as §2

In assay [8] the test system is AA1029. Described as above. The note with it: P. falciparum in erythrocytes, SYBR Green DNA, 72 h; series mostly up to 28.7 µM. In short, it runs like this: as §2
In assay [9] the test system is AS120. The description is as above. The note with it: P. falciparum in erythrocytes, SYBR Green DNA, 72 h; series mostly up to 28.7 µM. In outline:
as §2

Assay [10] has as its system ATS95. Described as above. To be noted: P. falciparum in erythrocytes, SYBR Green DNA, 72 h; series mostly up to 28.7 µM. In outline:
as §2

For assay [11], the system named is C2A. The description is as above. The note with it: P. falciparum in erythrocytes, SYBR Green DNA, 72 h; series mostly up to 28.7 µM. In short, it runs like this: as §2
Assay [12] concerns CP185. The assay is described as above. The note with it: P. falciparum in erythrocytes, SYBR Green DNA, 72 h; series mostly up to 28.7 µM. In short, it runs like this:
as §2

Assay [13] concerns CP191. The description is as above. To be noted: P. falciparum in erythrocytes, SYBR Green DNA, 72 h; series mostly up to 28.7 µM. In short, it runs like this:
as §2

Assay [14] deals with CP192. Described as above. To be noted: P. falciparum in erythrocytes, SYBR Green DNA, 72 h; series mostly up to 28.7 µM. In short, it runs like this: as §2
Assay [15] relates to CP194. Described as above. The note with it: P. falciparum in erythrocytes, SYBR Green DNA, 72 h; series mostly up to 28.7 µM. In short, it runs like this:
as §2

In assay [16] the test system is CP201. The description is as above. To be noted: P. falciparum in erythrocytes, SYBR Green DNA, 72 h; series mostly up to 28.7 µM. In short, it runs like this:
as §2

Assay [17] deals with CP203. Described as above. The note with it: P. falciparum in erythrocytes, SYBR Green DNA, 72 h; series mostly up to 28.7 µM. In short, it runs like this:
as §2

Assay [18] concerns CP211. Described as above. The note with it: P. falciparum in erythrocytes, SYBR Green DNA, 72 h; series mostly up to 28.7 µM. In outline:
as §2

The target of assay [19] is Nuclear receptor subfamily 1 group I member 2 (Homo sapiens) (UniProt O75469). Kind of assay: Dual reporter qHTS for antagonist of Pregnane X Receptor (hPXR) against the NCATS DSHEA and TCM libraries: Luminescence Readout (AID 1920060). Note: 0% is about no effect. To be noted: hPXR dual reporter cells, luciferase luminescence, antagonist mode; series mostly up to 40 µM. In outline: as §1
[20] abbreviates: measured here: PEO1 parental Z-AUC.

Chain of Nuclear receptor subfamily 1 group I member 2 (Homo sapiens) (O75469 whole entry, looked up): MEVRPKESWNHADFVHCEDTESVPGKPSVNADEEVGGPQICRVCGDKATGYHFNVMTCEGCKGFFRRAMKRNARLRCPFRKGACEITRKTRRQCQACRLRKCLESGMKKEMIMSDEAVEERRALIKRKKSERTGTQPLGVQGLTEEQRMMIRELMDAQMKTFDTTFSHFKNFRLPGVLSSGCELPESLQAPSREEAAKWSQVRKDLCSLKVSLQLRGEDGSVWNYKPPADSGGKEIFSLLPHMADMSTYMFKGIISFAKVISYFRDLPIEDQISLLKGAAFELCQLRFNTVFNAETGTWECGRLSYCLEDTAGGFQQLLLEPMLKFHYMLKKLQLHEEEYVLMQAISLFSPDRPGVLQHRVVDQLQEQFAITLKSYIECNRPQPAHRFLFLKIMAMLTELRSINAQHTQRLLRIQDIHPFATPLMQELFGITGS

On to `Cc1nc(-c2cccnc2)sc1C(=O)Nc1ccccc1-c1cn2c(CN3CCOCC3)csc2n1`, for which the values for the Z-AUC in [1], in assay [1] (setting [20]) and in assay [1] (measured here: PEO4 Z-AUC) were 0.405 (inactive), -0.0743 and 0.19, respectively.
On to `O=C(OCC1=C[C@@H](O)[C@@H]2C=CO[C@@H](O[C@@H]3O[C@H](CO)[C@@H](O)[C@H](O)[C@H]3O)[C@H]12)c1ccc(O)cc1`, for which the outcome in assay [2] and in assay [4] was inactive. The Potency result in assay [3] was “inactive”.
For `CC(C)N(CCCNC(=O)Nc1ccc(C(C)(C)C)cc1)C[C@H]1O[C@@H](n2ccc3c(N)ncnc32)[C@H](O)[C@@H]1O`, the Z-AUC is -0.352 (inactive) in assay [1], -0.286 in assay [1] (setting [20]) and -0.377 in assay [1] (measured here: PEO4 Z-AUC).
For `CCC(CC)CC1(C(=O)Nc2ccccc2SC(=O)C(C)C)CCCCC1`, in that order: -0.732 (inactive), -0.887 and -0.923.
For `CNc1nc(C)nc(N[C@H]2CCC[C@@H](C(=O)NCc3ccc(C#N)cc3C(F)(F)F)C2)n1`, in that order: -0.0725 (inactive), 0.695 and 1.22.
On to `COc1ccc2[nH]c(S(=O)Cc3ncc(C)c(OC)c3C)nc2c1` (stereo not given), for which the Z-AUC is 0.929 (inactive) in [1], 1.11 in assay [1] (setting [20]) and 1.24 in [1] (measured here: PEO4 Z-AUC).
Consider `CCc1cccc2c3c([nH]c12)[C@@](CC)(CC(=O)O)OCC3`, for which the compound was called inactive in assay [5], in assay [6], in assay [7], in [8], in [9] and in [10]. Moreover, the result in assay [11], in assay [12], in assay [13], in assay [14], in [15] and in assay [16] was inactive. The compound was called inactive in [17] and in assay [18].
`Nc1ncnc2c1c(COc1cccc(Cl)c1)nn2C1CCOCC1`: the Z-AUC in assay [1] is -1.18 (inactive); in assay [1] (setting [20]) it was -0.772; in assay [1] (measured here: PEO4 Z-AUC), -0.767.
In the case of `Cc1ncc(NC(=O)c2ccc(CN3CCN(C)CC3)c(C(F)(F)F)c2)cc1Nc1nccc(-c2cccnc2)n1`, the figures for the Z-AUC in [1], in [1] (setting [20]) and in assay [1] (measured here: PEO4 Z-AUC) were 0.889 (inactive), -0.0515 and -0.0456, respectively.
For `CC(=O)O[C@@H]1C[C@@H](C)[C@](O)(CCC2=CC(=O)OC2)[C@@]2(C)CCCC(C)(C)C12` (stereo not given in full), the compound was called inactive in [2], in [19] and in assay [4]. Also, in [3], the Potency is 12.6 µM (active).
Regarding `Cc1noc2c1-c1ccccc1C(c1ccc(Cl)cc1)=N[C@H]2CC(N)=O`, the Z-AUC is -0.193 (inactive) in assay [1], -0.00939 in assay [1] (setting [20]) and -0.463 in [1] (measured here: PEO4 Z-AUC).
As to `N#CN1CCC[C@@H](n2nc(-c3ccc(Oc4ccc(F)cc4F)cc3)c(C(N)=O)c2N)C1`, the Z-AUC in assay [1] was -0.296 (inactive); in [1] (setting [20]) it was 0.0658; in assay [1] (measured here: PEO4 Z-AUC), 0.537.
In the case of `N#Cc1ccc(C2CCCc3cncn32)cc1` (stereo not given), the results for the Z-AUC in [1], in assay [1] (setting [20]) and in assay [1] (measured here: PEO4 Z-AUC) were 0.659 (inactive), 0.67 and 0.567, respectively.
For `COc1cccc2c1c(O)c(C(=O)N(C)c1ccc(C(F)(F)F)cc1)c(=O)n2C`, in that order: 0.835 (inactive), 0.409 and 0.643.
With `Cc1ccccc1-n1nc(-c2c(-c3ccc(F)cc3)nn3c2NC[C@@H](CO)C3)ccc1=O`, the Z-AUC was 0.0215 (inactive) in assay [1], 0.2 in [1] (setting [20]) and 0.209 in assay [1] (measured here: PEO4 Z-AUC).
`CCCCOc1nc(N)c2c(n1)N(Cc1cccc(CN3CCCC3)c1)CC(=O)N2`: the figures for the Z-AUC in [1], in [1] (setting [20]) and in assay [1] (measured here: PEO4 Z-AUC) were -0.393 (inactive), -0.969 and -0.664, respectively.
